Results as given in PubChem BioAssay (NCI).
Several values for one entry are separate records, joined by “and”; a condition that tells them apart may be missing. Equal entries are not always repeated. The panel holds about 83,000 compounds, 20% with a hit somewhere; the sample as a whole holds those more often.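 Compound tested at a single concentration for 48 hours in 96-well plates; a percent growth value below 10 was scored as active.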 A number with no mark means an inactive call. Activity calls are given as the source filed them.

system: MDA-MB-468 breast; test: NCI-60 one-dose screen, 48 h (100 = growth as untreated, 0 = no growth, -100 = all killed); conditions: 10 µM unless noted

Row | Structure (SMILES) | growth
1 | CCNc1ccc(-c2nc3ccccc3n3cccc23)cc1 | 2.19% (active)
2 | COC(=O)[C@H]1CCCN1C(=O)C1CCCN1C(=O)[C@@H](Cc1ccccc1)NC(=S)Nc1cc(C(F)(F)F)cc(C(F)(F)F)c1 (stereo not given in full) | 100% and 58.2%
3 | CC(=O)c1ccc(-n2cc(CN3CCN(c4cc5c(cc4F)c(=O)c(C(=O)O)cn5C4CC4)CC3)nn2)cc1 | 72.5%
4 | Cn1c([N+](=O)[O-])cnc1/C=C1\Oc2cc(Cl)ccc2C1=O | 68.7%
5 | CS(=O)(=O)N(c1cc(-c2ccc3ncnc(Nc4ccc(F)c(Cl)c4)c3c2)cnc1Cl)S(C)(=O)=O | -19.6% (active)
6 | O/N=C/c1cccs1 | 106%
7 | CN(C)Cc1ccc(NC(=O)c2cncc(C#Cc3cnc(N)c4ncccc34)c2)cc1F | 72.3%
8 | CC(=O)N(C(C)=O)c1ccc(C)cc1 | 98.9%
9 | O=C(O)Cc1ccc(Cl)cc1 | 106%
10 | O=[N+]([O-])c1ccc2[nH]cc(-c3c4ccsc4cc4[nH]c5ccc([N+](=O)[O-])cc5c34)c2c1 | 1.21% (active)
11 | CN1CCN(Cc2ccc(C(=O)Nc3cncc(C#Cc4cnc5cccnn45)c3)cc2C(F)(F)F)CC1 | 61.1%
12 | C=C1C(=O)O[C@H]2[C@H]1CC/C(COC(=O)CSCSCC(=O)OC/C1=C/CC[C@@]3(C)O[C@H]3[C@H]3OC(=O)C(=C)[C@@H]3CC1)=C\CC[C@@]1(C)O[C@@H]21 | -14.2% (active)
13 | O=C1/C(=C/c2ccc(Cl)cc2)SC(=Nc2ccc(Cl)cc2)N1Cc1nc2ccccc2[nH]1 | 78.6%
14 | CCCCCC(=O)Oc1ccc(/C(=C(\C)c2ccccc2)c2ccc(OCCN(CC)CC)cc2)cc1 | 61.5%
15 | Oc1cccc(-c2nc(-c3n[nH]c(=S)n3-c3ccccc3)cc3c2[nH]c2ccccc23)c1 | 9.85% (active)
16 | COc1ccc(C(=O)Nc2cccc(-c3cc(=O)c4c(OC)c(OC)c(OC)cc4o3)c2)cc1 | 75.2%
17 | COc1ccc(C/C(C)=C(/c2ccc(OCCN3CCCCC3)cc2)c2ccc(OC(=O)NCc3ccccc3)cc2)cc1 | -82.7% (active)
18 | COc1cc(-c2nc(-c3nc4cc(C(=O)c5ccccc5)ccc4[nH]3)cc3c2[nH]c2ccccc23)cc(OC)c1OC | 93%
19 | c1ccc(C2CC(c3cccc(Nc4ccncc4)c3)=NN2c2ccccc2)cc1 (stereo not given) | 24.2%
20 | N#CC1=C2NCCCNc3oc(nc3C#N)Cc3ccccc3CC(=N1)O2 | 75.1%

Row | Structure (SMILES) | growth
21 | COc1ccc(N2CCN(C3=C(Cl)C(=O)c4ncccc4C3=O)CC2)cc1 | -57.8% (active)
22 | N=C(N)c1ccc(-c2ccc(-c3ccco3)o2)cc1F | -57.4% (active)
23 | Nc1nc(N)c(C=Nc2ccc(Br)cc2)c(Nc2ccc(Br)cc2)n1 | 109%
24 | N#Cc1c(-c2ccccc2)cc(-c2ccccc2)n(CCCC(=O)O)c1=O | -27.1% (active)
25 | COc1ccc(Cn2cc3c(c2-c2cc(OC)c(OC)c(OC)c2)CCc2c(CN4CCOCC4)noc2-3)cc1 | 45.5%
26 | CCOC(=O)c1c(C)nc2c(c1N)CC(=O)N2Cc1cc(F)cc(Cl)c1 | 84.9%
27 | N/C(=N\C(N)=N\c1nc2ccccc2s1)c1ccncc1Cl | 90.3%
28 | [O-][n+]1c(Cl)cc(Cl)c2ccccc21 | 123%
29 | O=C(O)c1ccc(-n2cc(CNc3cc(F)c(F)c(F)c3)c(-c3ccc(F)cc3)n2)cc1 | 115%
30 | Cc1ccc(-n2cc(/C=N/NC(=O)c3ccncc3)c(-c3ccc(S(C)(=O)=O)cc3)n2)cc1 | 100%
31 | Oc1ccc(CSc2nnc(-c3cnccn3)n2-c2ccccc2)c2cccnc12 | 5.53% (active)
32 | Clc1nccc2c(-c3csc(-c4c[nH]c5ccccc45)n3)c[nH]c12 | 29.2%
33 | COc1cc(C(=O)N/N=C/c2ccc(N(C)C)cc2)cc(OC)c1OC | -12.5% (active)
34 | O=C(Nc1cccc(C(F)(F)F)c1)c1cc(-c2ccc(F)cc2F)ccc1O | -5% (active)
35 | Cc1cc(C(=O)Nc2cc(Nc3ncccc3-c3ncnc4nc[nH]c34)ccc2F)cc(C(F)(F)F)c1 | 93.6%
36 | C=CCO[C@H]1CO[C@H]2[C@@H]1OC[C@@H]2Oc1ccc(Nc2ccnc(Nc3ccc(O[C@H]4CO[C@H]5[C@@H]4OC[C@@H]5OCC=C)c(Cl)c3)n2)cc1Cl | -84.5% (active)
37 | COc1cc(C2C3CC4CCCC[C@H]4N3[C@@]3(C(=O)Nc4cc(Cl)ccc43)C2C(=O)c2nc3ccccc3[nH]2)cc(OC)c1OC (stereo not given in full) | 52.8%
38 | C=C1CC[C@@H]2[C@]3(C)COC(c4ccccc4)O[C@@H]3CC[C@@]2(C)[C@@H]1C/C=C1/C(=O)OC[C@H]1O (stereo not given in full) | 91.4%
39 | c1ccc(Cc2ccccc2)cc1 | 92.9%
40 | Cc1ccc([P+](Cc2ccc([N+](=O)[O-])cc2)(c2ccc(C)cc2)c2ccc(C)cc2)cc1 | -11.7% (active)
